TDP1 cell CPT = DT40-hTDP1 cell growth loss with CPT; AID 686979; chicken DT40 Tdp1-/-;hTDP1 cells + 20 nM CPT, ATP luminescence, 48 h; 420,000 compounds, 12% hits; Potency, µM (series often up to 46.2 µM), inactives show at the top dose activity change, negative = growth inhibition, most hits filed as inhibitors; further: potency means the concentration at half of the fitted maximal effect; nearly all actives have a fitted effect of over 55% in size
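Cell growth measured by CellTiter-Glo luminescence after a minimum 48 h, 37 C compound exposure with 20 nM CPT in Tdp1-knockout DT40 cells stably expressing hTDP1, seeded 400/well; qHTS titration format.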
IL1B secr inh = blocks inflammasome-driven IL-1 beta release | THP-1 LPS/ATP IL-1B secretion, AlphaLISA, 16 h; stronger effect = lower value | activity change, % at 57.5 µM | 360,000 compounds, 4.7% hits | AID 743279; in the data active means activity change below about -50%; inconclusive means mostly about -30% to -49%
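THP-1 cells pretreated 1 hr with compounds (up to 57.5 uM final), then stimulated with LPS (250 ng/mL final) plus ATP (1.25 mM final); secreted IL-1B measured by AlphaLISA after 16 hr, decreased signal indicating inhibition.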
Six1-Eya2 blk = inhibitors of human Six1/Eya2 interaction; Q15475+O00167; 360,000 compounds, 0.56% hits; AlphaScreen GST-Six1/His-Eya2 binding, biochemical; stronger effect = lower value; AID 651725; activity change, % (no concentration beside the values); in the data active means activity change below about -65%; inconclusive means mostly about -30% to -63%
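Compounds are tested against tagged Six1 and Eya2 proteins bridged by glutathione donor and nickel acceptor beads; after a one-hour incubation at 37 °C without light, AlphaScreen emission is recorded.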
TDP1 cell noCPT = qHTS for Inhibitors of human tyrosyl-DNA phosphodiesterase 1 (TDP1): qHTS in cells in absence of CPT. DT40 Tdp1-/- hTDP1 cells, no CPT, ATP luminescence, 48 h. Potency, µM (top dose mostly 46.2 µM), for inactives: at the top dose activity change, negative = growth inhibition, usual class: inhibitors. 420,000 compounds, 15% hits. AID 686978, 2013; further: potency means the concentration at half of the fitted maximal effect; nearly all actives have a fitted effect of over 55% in size
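Growth of hTDP1-complemented DT40 Tdp1-knockout cells is measured by ATP luminescence after at least 48 hr compound exposure at 37 °C, with DMSO substituting for the 20 nM CPT used in the parallel screen.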
TDP1 block = inhibitors of human tyrosyl-DNA phosphodiesterase TDP1. AID 485290. Q9NUW8. 350,000 compounds, 0.28% hits. Potency, µM (titrated, usually from 130 µM), for inactives: top-dose activity change, negative = inhibition, most hits filed as inhibitors. recombinant TDP1, AlphaScreen DNA substrate cleavage; further: potency means the concentration at half of the fitted maximal effect; nearly all actives have a fitted effect of over 40% in size
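Here, a 5' biotin and 3' phosphotyrosine-FITC DNA oligonucleotide reports Tdp1 activity: intact substrate bridges AlphaScreen beads, while cleavage leaves a 3' phosphate and drops signal. All incubations at room temperature.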
CtBP-E1A blk = blocks the CtBP interaction with E1A | AlphaScreen GST-E1A/His-CtBP binding, 1536-well; stronger effect = lower value | activity change, % (concentration not given with the values) | 340,000 compounds, 0.49% hits | AID 651724; in the data active means activity change below about -65%; inconclusive means mostly about -30% to -63%
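Steps: dispense buffer (Tris pH 8.0, NaCl 300 mM, TCEP 1 mM, BSA, Tween 20); add 5X protein mix (GST-E1A, His-CtBP, 125 nM each); pin 23 nL compound; 2 h at 37 °C, dark; add 5X beads (50 ug/mL); 1 h; read.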
Starred values were filed as active, the others as inactive; u = inconclusive; x = no result shown; [ ] = remark or other dose. A selection: hits, their analogues and other compounds. The true share with any hit is near 18%. Unless noted, the call rests on the fitted dose curve; in most records, active means well fitted curve in the direction sought with a large enough effect; inconclusive means small, poorly fitted or top-dose-only effect, or another doubt; inactive means no such curve, though single readings can be large; an effect the other way counts as inactive or inconclusive. On the % scale 0 is the no-effect control and ±100 the full control effect.

SMILES	TDP1 cell CPT	IL1B secr inh	Six1-Eya2 blk	TDP1 cell noCPT	TDP1 block	CtBP-E1A blk
CCCCc1c(O)nc(SCC(=O)N2CCCCCC2)[nH]c1=O	-17%	u	0	u	-6%	2
Cc1cccc(-n2ncc3c(N4CCN(CCO)CC4)ncnc32)c1	u	x	x	u	-5%	x
OCC1OC(n2cnc3c(/C=C(\O)c4ccccc4)ncnc32)C(O)C1O (centres undefined)	1.3µM*	-7	-10	1.5µM*	x	0
O=S1(=O)NC2c3ccccc3CC2O1 (centres undefined)	12µM*	7	3	u	x	x
CCOc1ccccc1NC(=O)/C=C/c1ccc(S(=O)(=O)N2CCOCC2)cc1	u	-7	-2	u	-4%[0.505 µM]	-22
COc1ccccc1C(=O)Nc1c(-c2ccccc2)nc2ccccn12	23µM*	-9	-10	u	x	4
O=C(Cc1ccc2c(c1)OCCO2)Nc1cc(Cl)ccc1N1CCOCC1	16µM*	22	0	u	0%	2
COc1ccc(C(CC(=O)N2CCCC(C)C2)c2c(OC)cc(OC)c3ccc(=O)oc23)cc1 (centres undefined)	u	-7	-3	18µM*	-2%	1
COc1ccc(CCNC(=O)c2cc(-c3cc(Cl)ccc3O)n[nH]2)cc1OC	u	-6	-13	12µM*	x	-15
COc1cc(COc2ccc3c(C)c(Cc4ccccc4)c(=O)oc3c2)cc(OC)c1OC	u	5	-4	u	-5%	13
N#Cc1ccccc1OCCCN1CCC(Cc2ccccc2)CC1	u	u	-9	16µM*	3%	x
Cc1cccc(OCCCCn2c(C3CC(=O)N(c4ccccc4Cl)C3)nc3ccccc32)c1 (centres undefined)	3.7µM*	x	x	u	10%	x
c1ccc(Cc2c(C3CCCCC3)nc3c4ccccc4ccn23)cc1	u	26	12	12µM*	x	-9
Oc1ccc(N=C/C=C/c2cccc(Br)c2)cc1-c1nc2ccccc2s1	12µM*	-15	-19	21µM*	0%	-24
COC(=O)c1cccc(NC(=O)Cc2ccsc2)c1	-10%	-15	4	7%	x	2
CS(=O)(=O)N(CC(=O)Nc1ccc(Br)cc1F)C1CCCCC1	u	-1	-8	9.2µM*	1%	-2
C=CCc1c(C)nc(SC)nc1Nc1ccc(C(C)=O)cc1	16µM*	-23	-3	21µM*	11%	-10
CCC[C@@H](CN1CCC[C@H]1CN1C(N)=NC[C@@H]1Cc1ccccc1)N1C[C@@H]([C@H](C)CC)N(CCCC2CCCC2)C1=N	10µM*	-96*	1	8.2µM*	0%	-3
COc1cc(C=CC(=O)c2cc(OC)c(OC)c(OC)c2)cc(OC)c1OC	5.8µM*	0	6	5.8µM*	x	-6
COC(=O)[C@]1(Cc2ccccc2)N[C@H](CN(C)C(=O)c2ccc(C(C)(C)C)cc2)[C@@H]2C(=O)N(Cc3ccccc3)C(=O)[C@@H]21	15µM*	-6	-2	21µM*	2%	0
COc1ccc(-c2cnn3c4c(c(C)nc23)CCN4C2CCCC2)cc1OC	-29%	u	-3	-27%	3%	-9
Cc1ccc(S(=O)(=O)N2CCN=C2SCc2ccccc2)cc1	-13%	-1	11	12%	3%	14
Cc1ccc(Cl)cc1N1C(=O)CC(C)(C)CC1=O	-15%	5	-2	-12%	x	x
CCOC(=O)C1=C(CC)Nc2ccccc2N/C1=N\S(=O)(=O)c1ccccc1OC	-14%	-14	6	14%	0%[56.1 µM]	-8
O=C1C2ON(c3ccc(Br)cc3)C(c3cccnc3)C2C(=O)N1C1CCCCC1 (centres undefined)	u	0	-8	18µM*	0%	6
SMILES	TDP1 cell CPT	IL1B secr inh	Six1-Eya2 blk	TDP1 cell noCPT	TDP1 block	CtBP-E1A blk
COc1ccc(S(=O)(=O)N2CCN(c3ncccn3)CC2)cc1OC	3%	5	0	-20%	x	1
O=C(NCc1ccccc1)C(c1ccccc1)N(C(=O)c1csnn1)c1ccccc1 (centres undefined)	u	-8	-6	18µM*	10%[0.0935 µM]	-9
CC(Nc1cc(N2CCN(S(=O)(=O)N(C)C)CC2)ccc1[N+](=O)[O-])c1ccccc1 (centres undefined)	-5%	16	-14	4%	2%	0
Cc1cccc(C)c1NC(=O)C(=O)NCC1CCCN1S(=O)(=O)c1ccccc1 (centres undefined)	u	20	5	12µM*	-2%	-2
C=CCn1c(=O)c(C(=O)NCc2ccc(Cl)cc2)c(O)c2ccccc21	u	49	19	23µM*	-8%	x
CCC(C)(C)C1CCC2(CC1)NC(=O)N(CC(=O)NCCc1c[nH]c3ccccc13)C2=O (centres undefined)	16µM*	-21	0	16µM*	2%	18
C[C@H](CO)N1C[C@H](C)[C@@H](CN(C)S(C)(=O)=O)Oc2c(NC(=O)C3CCCCC3)cccc2C1=O	-14%	-10	-6	-5%	1%	-10
O=C(Nc1ccc(Cl)cn1)c1cccc(F)c1	7.3µM*	11	1	4.6µM*	4%	6
COc1cc(C(Nc2ccccn2)c2ccc3ccc(C)nc3c2O)cc(OC)c1O (centres undefined)	3.7µM*	-116*	u	3.3µM*	11%	-6
O=C(NCC(F)(F)F)c1cc2c(c(-c3cccc(-c4ccccc4F)c3)n1)[C@H](CCO)N(C(=O)CC1CC1)C2	16µM*	-23	-2	21µM*	x	0
CC(C)COc1ccc(-c2nn(-c3ccccc3)cc2/C=C2/SC(=S)N(CC(=O)O)C2=O)cc1	u	-8	-7	9.2µM*	x	x
O=C(NCC1CCCO1)/C(=C\c1cccs1)NC(=O)c1ccccc1 (centres undefined)	23%	-6	5	-10%	7%	-10
COc1ccc(Cl)cc1NC(=O)c1cc(-c2ccccc2)on1	-18%	8	5	-13%	x	x

Compound activity deposited in PubChem by National Center for Advancing Translational Sciences (NCATS).
